These results are taken from PubChem BioAssay (Tox21).

Experiment [1] is described as follows: qHTS assay to test for compound auto fluorescence at 460 nm (blue) in HEK293 cell free culture (AID 720681). An outline of the steps:
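Blue fluorescence (Ex 405/Em 460 nm, triamterene-equivalent) was read immediately after pin transfer of compound or DMSO into medium (DMEM, 10% FBS) without cells.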
Background: qHTS replaces the single test concentration by a dilution series.

Experiment [2] is described as follows: qHTS assay to test for compound auto fluorescence at 590 nm (red) in HEK293 cell free culture (AID 720683). An outline of the steps: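 Red-channel autofluorescence of compounds in culture medium (DMEM, 10% FBS), no cells, measured at 540/590 nm. Rose Bengal sodium is the reference fluorophore for equivalence.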
Experiment [3] can be described thus: qHTS assay to test for compound auto fluorescence at 590 nm (red) in HepG2 cell free culture (AID 720684). In outline:
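No cells present: MEM + 10% FBS only. Compound pinned in, red label read (540/590 nm). Activity = fluorescence equivalent to Rose Bengal sodium.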

Experiment [4] in a line: qHTS assay to test for compound auto fluorescence at 460 nm (blue) in HepG2 cell free culture (AID 720685). An outline of the steps: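 Cell-free plates of MEM plus 10% FBS received 23 nL compound or DMSO vehicle; blue-channel (405/460 nm) intensity scored against triamterene as reference fluorophore.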
Experiment [5] is described as follows: qHTS assay to test for compound auto fluorescence at 535 nm (green) in HepG2 cell free culture (AID 720686).
For experiment [6], the target named is Glucocorticoid receptor (Homo sapiens) (UniProt P04150). Nature of the experiment: qHTS assay to identify small molecule agonists of the glucocorticoid receptor (GR) signaling pathway (AID 720691; active = well fitted activation curve with a large enough effect in the signal ratio in the repeat runs, not every such curve was filed as active; the % refers to the signal ratio). In outline: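 Agonist-mode qHTS in HeLa cells stably expressing a glucocorticoid-response-element beta-lactamase reporter. Fluorescence intensity read with FRET substrate (2 h, room temperature) after 18 h compound treatment at 37 C.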
Chain of Glucocorticoid receptor (Homo sapiens) (P04150 whole entry, looked up): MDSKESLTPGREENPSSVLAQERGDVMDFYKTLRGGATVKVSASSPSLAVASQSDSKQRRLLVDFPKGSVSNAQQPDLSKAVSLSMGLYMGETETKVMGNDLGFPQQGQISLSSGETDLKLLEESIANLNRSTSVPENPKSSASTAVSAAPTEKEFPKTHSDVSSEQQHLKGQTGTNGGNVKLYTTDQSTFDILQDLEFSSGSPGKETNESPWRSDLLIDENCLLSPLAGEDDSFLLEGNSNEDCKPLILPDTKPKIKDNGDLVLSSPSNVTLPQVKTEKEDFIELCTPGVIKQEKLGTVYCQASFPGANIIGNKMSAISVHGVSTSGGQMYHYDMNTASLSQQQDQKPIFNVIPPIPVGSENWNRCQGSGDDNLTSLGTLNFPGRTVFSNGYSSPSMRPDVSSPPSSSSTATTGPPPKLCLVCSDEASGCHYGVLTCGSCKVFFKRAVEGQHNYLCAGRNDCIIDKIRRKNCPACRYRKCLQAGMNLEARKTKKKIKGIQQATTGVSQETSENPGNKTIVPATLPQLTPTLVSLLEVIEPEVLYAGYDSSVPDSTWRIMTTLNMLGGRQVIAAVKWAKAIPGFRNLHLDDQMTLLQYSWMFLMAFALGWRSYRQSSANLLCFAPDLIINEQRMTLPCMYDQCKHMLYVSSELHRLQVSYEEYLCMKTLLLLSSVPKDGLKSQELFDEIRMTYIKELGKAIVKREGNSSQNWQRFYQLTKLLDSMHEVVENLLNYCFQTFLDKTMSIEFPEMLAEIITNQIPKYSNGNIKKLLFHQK

Experiment [7] shares this target. Nature of the experiment: qHTS assay to identify small molecule antagonists of the glucocorticoid receptor (GR) signaling pathway (AID 720692; active = well fitted inhibition curve with a large enough effect in the signal ratio in the repeat runs, not every such curve was filed as active; the % refers to the signal ratio; note: potency is the fitted concentration of half-maximal effect). An outline of the steps:
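Inhibition of dexamethasone-driven (5 nM final) beta-lactamase expression was measured in GRE-reporter HeLa cells over 18 h at 37C. Fluorescence was read after 2 h with the B/G FRET substrate at room temperature.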

Experiment [8] can be described thus: qHTS assay to identify small molecule antagonists of the glucocorticoid receptor (GR) signaling pathway - cell viability counter screen (AID 720693). Note: nearly all actives have a fitted effect of over 55% in size.
Experiment [9] can be described thus: qHTS assay for identifying genotoxic compounds that show differential cytotoxicity against isogenic chicken DT40 cell lines with known DNA damage response pathways - wild type cell line (AID 743012). Note: nearly all actives have a fitted effect of over 60% in size. Note: potency is the fitted concentration of half-maximal effect. In outline:
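Viability by ATP luminescence (CellTiter-Glo, 30 min RT) after 40 h compound treatment at 37 C/5% CO2, using 300 parental DNA repair-proficient DT40 cells per well.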

Experiment [10] in a line: qHTS assay for identifying genotoxic compounds that show differential cytotoxicity against isogenic chicken DT40 cell lines with known DNA damage response pathways - Rev3 mutant cell line (AID 743014). Note: nearly all actives have a fitted effect of over 55% in size. Note: potency is the fitted concentration of half-maximal effect.
A short description of experiment [11]: qHTS assay for identifying genotoxic compounds that show differential cytotoxicity against isogenic chicken DT40 cell lines with known DNA damage response pathways - Rad54/Ku70 mutant cell line (AID 743015). Note: nearly all actives have a fitted effect of over 60% in size. Note: potency is the fitted concentration of half-maximal effect.
The nature of experiment [12]: qHTS assay to identify small molecule antagonists of the androgen receptor (AR) signaling pathway - cell viability counter screen (AID 743033; note: nearly all actives have a fitted effect of over 45% in size; note: potency is the fitted concentration of half-maximal effect).
Experiment [13] in a line: qHTS assay to identify small molecule antagonists of the androgen receptor (AR) signaling pathway using the MDA cell line - cell viability counter screen (AID 743041; note: nearly all actives have a fitted effect of over 45% in size). An outline of the steps:
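Using the breast carcinoma line MDA-kb2 AR-luc, test chemicals were co-incubated with R1881 for 16 h; CellTiter-Fluor reagent, added at 15.5 h, provided a fluorescence measure of live cells.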

A short description of experiment [14]: qHTS assay to identify small molecule antagonists of the thyroid receptor (TR) signaling pathway - cell viability counter screen (AID 743064). Note: nearly all actives have a fitted effect of over 50% in size. Note: potency is the fitted concentration of half-maximal effect. In outline: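 In-well cytotoxicity read by CellTiter-Fluor (30 min, 37 C) following 23.5 h exposure of GH3 cells bearing a TRE-luciferase sensor. Compounds were added alongside 1 nM (final) T3 to drive TR transactivation.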

The nature of experiment [15]: qHTS assay to test for compound auto fluorescence at 535 nm (green) in HEK293 cell free culture (AID 720682). In outline:
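Compounds were pin-transferred into cell-free DMEM with 10% FBS, and green fluorescence was read at excitation 485 nm and emission 535 nm. Intensities were expressed as fluorescein-equivalent values.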

Experiment [16] is described as follows: qHTS assay to test for compound auto fluorescence at 460 nm (blue) in HepG2 cells (AID 720687). An outline of the steps: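 Blue-channel autofluorescence (Ex/Em 405/460 nm, triamterene-equivalent) was measured after 1 hr compound exposure at 37 C, 5% CO2. Cells were HepG2, plated overnight at 37 C in MEM plus 10% FBS.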
Experiment [17] has as its target Androgen receptor (Homo sapiens) (UniProt P10275). In words: qHTS assay to identify small molecule agonists of the androgen receptor (AR) signaling pathway (AID 743036; active = well fitted activation curve with a large enough effect in the signal ratio in the repeat runs, with a control signal flat, not every such curve was filed as active; the % refers to the signal ratio). An outline of the steps: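 Activation was read as beta-lactamase FRET signal from LiveBLAzer B/G substrate, added for 2 h at room temperature. Before that, GeneBLAzer AR-UAS-bla GripTite (HEK293) cells had 16 h compound exposure at 37C.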

Experiment [18] has the same target. Nature of the experiment: qHTS assay to identify small molecule agonists of the androgen receptor (AR) signaling pathway using the MDA cell line (AID 743040; note: nearly all actives have a fitted effect of over 20% in size). In outline:
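Stable MMTV-luciferase reporter in MDA-kb2 cells; note the promoter carries GR as well as AR response elements. 16 h compound treatment, 37C, 0% CO2; ONE-Glo luminescence endpoint.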

The target is the same in experiment [19]. In words: qHTS assay to identify small molecule antagonists of the androgen receptor (AR) signaling pathway (AID 743035; active = well fitted inhibition curve with a large enough effect in the signal ratio in the repeat runs, not every such curve was filed as active; the % refers to the signal ratio). An outline of the steps: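 Antagonist mode: AR-bla HEK293 cells co-treated with test compounds and agonist R1881 for 16 h at 37C, 5% CO2. Beta-lactamase activity read as FRET fluorescence after 2 h room-temperature substrate loading.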

Records with an inconclusive call do not appear. The source made the active and inactive calls. Unless noted, calls come from the whole dose curve; as a rule, active = well fitted curve in the direction sought with a large enough effect in the repeat runs; inconclusive = weak or mixed curves; inactive = no such curve, though single readings can be large; an effect the other way counts as inactive or inconclusive.

Chain of Androgen receptor (Homo sapiens) (P10275 whole entry, looked up): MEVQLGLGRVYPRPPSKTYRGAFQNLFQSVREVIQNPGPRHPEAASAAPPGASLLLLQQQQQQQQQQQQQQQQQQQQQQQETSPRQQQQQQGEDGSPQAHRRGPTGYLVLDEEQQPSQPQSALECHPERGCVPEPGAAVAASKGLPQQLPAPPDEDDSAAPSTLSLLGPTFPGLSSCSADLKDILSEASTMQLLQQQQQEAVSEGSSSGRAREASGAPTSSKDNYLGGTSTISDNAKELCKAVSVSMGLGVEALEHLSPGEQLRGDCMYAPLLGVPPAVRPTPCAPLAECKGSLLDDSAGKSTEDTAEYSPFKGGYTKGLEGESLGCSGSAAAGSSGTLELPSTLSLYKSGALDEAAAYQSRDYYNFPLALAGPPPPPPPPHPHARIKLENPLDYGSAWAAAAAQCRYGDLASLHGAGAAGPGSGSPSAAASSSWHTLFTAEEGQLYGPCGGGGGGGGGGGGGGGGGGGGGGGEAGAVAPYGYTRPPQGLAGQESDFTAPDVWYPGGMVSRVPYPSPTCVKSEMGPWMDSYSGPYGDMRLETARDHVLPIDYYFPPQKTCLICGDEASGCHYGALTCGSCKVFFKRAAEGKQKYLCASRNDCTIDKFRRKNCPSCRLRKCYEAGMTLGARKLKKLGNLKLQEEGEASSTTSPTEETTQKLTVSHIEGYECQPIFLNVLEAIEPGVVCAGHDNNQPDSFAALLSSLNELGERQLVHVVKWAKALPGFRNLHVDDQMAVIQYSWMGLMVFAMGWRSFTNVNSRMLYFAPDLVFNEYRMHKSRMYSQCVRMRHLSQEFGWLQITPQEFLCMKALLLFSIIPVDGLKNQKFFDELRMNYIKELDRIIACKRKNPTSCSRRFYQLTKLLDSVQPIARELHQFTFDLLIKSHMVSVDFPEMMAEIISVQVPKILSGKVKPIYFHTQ

For the compound `COc1ccc(C(=O)N2CCCC2=O)cc1`, the compound was called inactive in experiment [1], in [2], in experiment [3], in experiment [4], in experiment [5] and in experiment [6]. The Potency entry in [7], in experiment [8], in experiment [9], in [10], in experiment [11] and in experiment [13] was “inactive” each time. For the same compound, the Potency entry in experiment [14] was “inactive”. For the same compound, the Potency in experiment [12] was 0.0085 µM (active).

`O=C(Cc1ccccc1)OCc1ccccc1`: the call in experiment [1], in experiment [15], in experiment [2], in experiment [3], in experiment [4] and in [5] was inactive. The outcome in [16] and in experiment [6] was inactive. The Potency result in [7], in [8], in experiment [9], in experiment [10], in experiment [11] and in experiment [12] was “inactive” in each case. Besides, the Potency entry in experiment [13] and in experiment [14] was “inactive” throughout.

Turning to `CC(=O)C(Cl)Cl`, the outcome in [1], in experiment [15], in [2], in experiment [3], in experiment [4] and in experiment [5] was inactive. Also, the compound was called inactive in experiment [6]. Besides, the Potency result in experiment [7], in experiment [8], in experiment [9], in [10], in experiment [11] and in [12] was “inactive” throughout. For the same compound, the Potency result in experiment [13] and in experiment [14] was “inactive” throughout.

Turning to `COC(=O)COc1ccc(Cl)cc1Cl`, the outcome in [1], in experiment [15], in experiment [2], in experiment [3], in experiment [4] and in [5] was inactive. The Potency entry in experiment [8], in experiment [9], in experiment [10], in experiment [11], in [12] and in experiment [13] was “inactive” each time.

As to `N#CC(CCc1ccc(Cl)cc1)(Cn1cncn1)c1ccccc1` (stereo not given), the compound was called inactive in [1], in experiment [15], in experiment [2], in experiment [3], in experiment [4] and in experiment [5]. Moreover, the compound was called inactive in [16] and in [17]. The Potency in experiment [7] is 49 µM (active); in experiment [9], 13.7 µM (active); in experiment [10] it was 13.7 µM (active); in experiment [11], 13.7 µM (active); in experiment [12], 49 µM (active); in [14], 30.6 µM (active). Further, the Potency result in experiment [8] and in experiment [18] was “inactive” throughout.

As for `CC(C)CC#N`, the result in experiment [1], in [15], in experiment [2], in experiment [3], in experiment [4] and in [5] was inactive. In addition, the outcome in [6] and in [17] was inactive. The Potency entry in experiment [7], in [8], in experiment [9], in experiment [10], in experiment [11] and in experiment [12] was “inactive” each time. Besides, the Potency entry in [19], in experiment [18], in experiment [13] and in experiment [14] was “inactive” throughout.

For the compound `COC(=O)C(C)Oc1ccc(Oc2ccc(Cl)cc2Cl)cc1` (stereo not given), the compound was called inactive in [1], in experiment [15], in experiment [2], in experiment [3], in [4] and in [5]. Also, in [6], the outcome was inactive. Moreover, the Potency entry in experiment [8], in experiment [12] and in experiment [13] was “inactive” each time. Besides, the Potency in [11] is 68.6 µM (active).

Regarding `ClC(Cl)C(Cl)Cl`, the call in experiment [1], in experiment [15], in experiment [2], in experiment [3], in [4] and in experiment [5] was inactive. Also, the compound was called inactive in experiment [16] and in experiment [6]. Also, the Potency result in [7], in experiment [8], in experiment [9], in experiment [10], in experiment [11] and in experiment [12] was “inactive” in each case. The Potency result in experiment [13] and in experiment [14] was “inactive” throughout.

On to `O=[N+]([O-])c1ccc2c3c(cccc13)CC2`, for which the outcome in [1], in experiment [15], in [2], in experiment [3], in experiment [4] and in experiment [5] was inactive. Moreover, in [16], the result was inactive. Besides, the Potency result in experiment [8], in [9], in experiment [12] and in experiment [13] was “inactive” each time. Moreover, in experiment [10], the Potency is 19.3 µM (active).
